The results in this text go back to PubChem BioAssay (NCATS).

Inconclusive results are not listed. Entries that show only a call come without a potency. Calls of active or inactive are those of the source. Calls come from the whole dose curve; as a rule, active = well fitted inhibition curve with a large enough effect; inconclusive = small, poorly fitted or top-dose-only effect; inactive = no such curve, though single readings can be large or run the other way.
Potency is the fitted concentration of half-maximal effect.

The assay concerns Zika virus NS2B-NS3 protease (unlinked). The assay is described as follows: Optimization of GU AMC qHTS for Zika virus inhibitors: Unlinked NS2B-NS3 protease assay (AID 1347151). Note: nearly all actives have a fitted effect of over 80% in size. The settings on record: recombinant ZIKV NS2B-NS3 protease, fluorogenic AMC substrate; series mostly up to 52.5 µM. The text has this: Avindra Nath, Ph.D., National Institute of Neurological Disorders and Stroke (NINDS), Bethesda, MD
Radhakrishnan Padmanabhan, Ph.D., Georgetown University (GU), Washington D.C.
Zika Virus causes congenital defects, including microcephaly and is associated with Guillain-Barre syndrome, eningoencephalitis and myelitis in infected adult. […] Using a target-based approach, we hope to establish a screening paradigm to uncover novel, cell-active NS2B-NS3 protease (Zika Virus) specific inhibitors from NCATS' collection of small molecules using qHTS.
Early Translation Branch (ETB)
National Center for Advancing Translational Sciences (NCATS), Rockville, MD
National Institute of Health (NIH), Bethesda, Maryland
Padmanabhan lab provided the NS2B hydrophilic domain and NS3 protease domain in a noncovalent complex used for the unlinked assay. Control compound aprotinin is obtained from Thermo Scientific (#78432; Waltham, Massachusetts). NS2B-NS3 AMC substrate (Bz-Nle-Lys-Arg-Arg-AMC; Nle-KRR-AMC) purchased from Bachem (#I-1995; Torrance, CA). Ac-VKTGKR-AMC purchased from Genscript or Bachem, Ac-FAAGKR-AMC purchased from Genscript, Ac-GLVKRR-AMC purchased from Genscript, Ac-LKKR-AMC purchased from Genscript.
GU AMC unlinked NS2B-NS3 protease qHTS protocol:
Briefly, 3 microL of Zika virus unlinked NS2B-NS3 protease (25 nM for linked final concentration), in assay buffer (10 mM Tris-HCl pH 8.0 with 0.01% Tween 20) was dispensed into a 1,536-well solid-bottom black plate (Greiner Bio One, Monroe, NC). Twenty-three nL of compounds (final concentration range 7.28 nM to 114 microM) or control Aprotinin (final concentration range 3.47 nM to 114 microM) were transferred via Wako Pin-tool (Wako Automation, Richmond, VA). […] Plates were then read immediately on a ViewLux High-throughput CCD imager (PerkinElmer, Waltham, MA) equipped with standard UV fluorescence optics (340(30) nm excitation, 450(20) nm emission) then incubated (room temperature, protected from light) for 15 minutes (~20% conversion). The change in fluorescence intensity over the 15-minute reaction period was normalized against no-inhibitor and no-enzyme controls and the resulting percent inhibition data were fitted to a 4-parameter Hill equation. Aprotinin was used as the intraplate control.
(In general: In qHTS, concentration-response curves come from the screen itself.)
As for `Cn1cnc(CCN)c1`, the Potency entry was “inactive”.

`Oc1ccc2c3c1O[C@H]1c4[nH]c5c(c4C[C@@]4(O)[C@@H](C2)N(CC2CC2)CC[C@]314)C[C@@]1(O)[C@H]2Cc3ccc(O)c4c3[C@@]1(CCN2CC1CC1)[C@H]5O4`: the Potency result is “inactive”.

For the compound `NC(=NCCC[C@H](N)C(=O)O)N[N+](=O)[O-]`, the Potency result is “inactive”.

Consider `Cc1nccc2c1[nH]c1ccccc12`, for which the Potency was 26.7 µM (active).

`O=C(N[C@H]1CN2CCC1CC2)c1ccc(Cl)cc1`: the Potency entry is “inactive”.

For `O=C1CCCN1CC#CCN1CCCC1`, the Potency entry is “inactive”.

`C[C@@H](N)Cc1cnc[nH]1`: the Potency entry is “inactive”.

For `CC(=O)[C@H]1CCC2C3CC[C@H]4C[C@H](O)CC[C@]4(C)C3CC[C@@]21C` (stereo not given in full), the Potency result was “inactive”.

Regarding `O=C(O)[C@@H]1CCN1`, the Potency result was “inactive”.

In the case of `c1ccc(CCCN2CCN(CCOC(c3ccccc3)c3ccccc3)CC2)cc1`, the Potency entry was “inactive”.

With `O=C(O)Cc1cnc[nH]1`, the Potency result was “inactive”.

Turning to `CN[C@@H]1C[C@@H](c2ccc(Cl)c(Cl)c2)c2ccccc21`, the Potency result was “inactive”.

As for `NCCc1c[nH]c2ccccc12`, the Potency entry was “inactive”.

On to `CC[C@@H](C(N)=O)N1CCCC1=O`, for which the Potency entry is “inactive”.

As to `NC1CC1c1ccccc1` (stereo not given), the Potency result is “inactive”.

Turning to `CCCN(CCC)[C@@H]1CCc2ccc(O)cc2C1`, the Potency result was “inactive”.

As for `NC(CP(=O)(O)O)C(=O)O` (stereo not given), the Potency entry was “inactive”.

Consider `CCCCc1ccc(C(=O)O)nc1`, for which the Potency result is “inactive”.

On to `O=C(O)CC[N+](=O)[O-]`, for which the Potency result is “inactive”.

Take `CC(=O)NCCc1c[nH]c2ccccc12`: the Potency entry is “inactive”.

Regarding `CCCN1CCO[C@@H]2c3cc(O)ccc3OC[C@H]21`, the Potency entry is “inactive”.

For `CNCCc1c[nH]c2ccc(O)cc12`, the Potency entry was “inactive”.

With `NCc1cc(=O)[nH]o1`, the Potency entry is “inactive”.

As to `S=C(NC1CCCCC1)N1CCC(c2cnc[nH]2)CC1`, the Potency result was “inactive”.

`NC1CCc2cc(O)c(O)cc2C1` (stereo not given): the Potency entry is “inactive”.

Regarding `NC(N)=NOCCC(N)C(=O)O` (stereo not given), the Potency entry was “inactive”.

With `CCCN(CCC)C1CCc2ccc(O)cc2C1` (stereo not given), the Potency result is “inactive”.

With `C[N+]1(C)C2CCC1CC(OC(=O)C(CO)c1ccccc1)C2` (stereo not given), the Potency entry is “inactive”.

For the compound `C[C@]12CCC3C(CC[C@H]4C[C@H](O)CC[C@]34C)C1CC[C@@H]2C(=O)CO` (stereo not given in full), the Potency result was “inactive”.

Take `C#CCOC(=O)C1=CCCN(C)C1`: the Potency result was “inactive”.

With `O=C(Cc1ccc(Cl)c(Cl)c1)N1CCCCC1CN1CCCC1` (stereo not given), the Potency entry was “inactive”.

With `C[C@]12N[C@H](Cc3ccccc31)c1ccccc12`, the Potency entry was “inactive”.

As to `CC(C)NC(C)Cc1ccc(I)cc1` (stereo not given), the Potency result is “inactive”.

For the compound `CC(C)Oc1cccnc1N(C)C1CCN(Cc2ccccc2)CC1`, the Potency was 29.9 µM (active).

In the case of `COc1cc(C(O)CN)ccc1O` (stereo not given), the Potency entry was “inactive”.

`C=CCN1CC[C@]23CCCCC2[C@H]1Cc1ccc(O)cc13` (stereo not given in full): the Potency result was “inactive”.

Take `C[C@@H]1O[C@H](C[N+](C)(C)C)C[C@H]1O`: the Potency entry is “inactive”.

For `CNCCc1ccc(O)c(O)c1`, the Potency entry was “inactive”.

As to `CC(Cc1ccc(O)cc1)NCC(O)c1cc(O)cc(O)c1` (stereo not given), the Potency entry is “inactive”.

With `CN1C2CCC1CC(OC(=O)c1cc(Cl)cc(Cl)c1)C2` (stereo not given), the Potency result is “inactive”.
